Laboratory results published in the supplement of paper PMC10849652.
Of roughly 8,800 targets only a part is listed; those with a hit were picked by preference. About 0.5% of all pairs of compound and target were hits.

Assays:
Assay in all cases: log2 fold change, soluble protein after heating vs DMSO (PISA); higher = thermal stabilisation; K562 lysate, 10 uM; active = over 0.2 and 3.5 SD of the protein, either way, in both replicates (recomputed)
vemurafenib = compound: CCCS(=O)(=O)Nc1ccc(F)c(C(=O)c2c[nH]c3ncc(-c4ccc(Cl)cc4)cc23)c1F [vemurafenib]
How it was run: (§1)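 Log-two fold change in thermal stability relative to solvent controls is reported from duplicates. For each sample, crude K562 extract from dounce-homogenised pellets in PBS pH 7.4 with 1 mM MgCl2, at 1 mg/mL protein, was treated with 10 μM compound for 30 min. Aliquots heated for 3 min across 48°C-58°C were pooled, brought to 0.5% NP-40 at 4°C and cleared at 21,000xg for 90 min. The supernatant was quantified by TMTpro 16plex LC-MS/MS with channel sums equalised.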

[1] = compound: CCCS(=O)(=O)Nc1ccc(F)c(C(=O)c2c[nH]c3ncc(Cl)cc23)c1F
How it was run: as §1

barasertib = compound: CCN(CCCOc1ccc2c(Nc3cc(CC(=O)Nc4cccc(F)c4)[nH]n3)ncnc2c1)CCOP(=O)(O)O [barasertib]
How it was run: as §1

[2] = compound: CC[C@@H]1C(=O)N(C)c2cnc(Nc3ccc(C(=O)NC4CCN(C)CC4)cc3OC)nc2N1C1CCCC1
How it was run: as §1

volasertib = compound: CC[C@@H]1C(=O)N(C)c2cnc(Nc3ccc(C(=O)N[C@H]4CC[C@H](N5CCN(CC6CC6)CC5)CC4)cc3OC)nc2N1C(C)C [volasertib]
How it was run: as §1

[3] = compound: CCn1c(C(=O)N(C2CC2)C2CC2)cc2c3c(ncn3C)c(Nc3cc(C)n(C)n3)nc21
How it was run: as §1

[4] = compound: CCn1cc(-c2ccnc3[nH]c(-c4cccc(CN(C)C)c4)cc23)c(-c2ccc(NC(=O)N(C)C)cc2)n1
How it was run: as §1

[5] = compound: CN1CCC(CNc2ccc3ncc(-c4cccc(OC(F)(F)F)c4)n3n2)CC1
How it was run: as §1

saracatinib = compound: CN1CCN(CCOc2cc(OC3CCOCC3)c3c(Nc4c(Cl)ccc5c4OCO5)ncnc3c2)CC1 [saracatinib]
How it was run: as §1

sotrastaurin = compound: CN1CCN(c2nc(C3=C(c4c[nH]c5ccccc45)C(=O)NC3=O)c3ccccc3n2)CC1 [sotrastaurin]
How it was run: as §1

alvocidib = compound: CN1CC[C@H](c2c(O)cc(O)c3c(=O)cc(-c4ccccc4Cl)oc23)[C@H](O)C1 [alvocidib]
How it was run: as §1

Tubastatin A = compound: CN1CCc2c(c3ccccc3n2Cc2ccc(C(=O)NO)cc2)C1 [Tubastatin A]
How it was run: as §1

[6] = compound: CNC(=O)C1=CC=CC=C1NC2=NC(=NC=C2Cl)NC3=C(C=C(C=C3)N4CCOCC4)OC
How it was run: as §1

defactinib = compound: CNC(=O)c1ccc(Nc2ncc(C(F)(F)F)c(NCc3nccnc3N(C)S(C)(=O)=O)n2)cc1 [defactinib]
How it was run: as §1

[7] = compound: CNc1nc(-c2ccc3c(N)n[nH]c3c2)cc(N2C[C@@H](C(=O)NC3CCCCC3)CC[C@H]2C)n1
How it was run: as §1

encorafenib = compound: COC(=O)N[C@@H](C)CNc1nccc(-c2cn(C(C)C)nc2-c2cc(Cl)cc(NS(C)(=O)=O)c2F)n1 [encorafenib]
How it was run: as §1

[8] = compound: COC(=O)[C@H](CCSC)NC(=O)C1=C(C=C(C=C1)NC[C@H](CS)N)C2=CC=CC=C2
How it was run: as §1

alisertib = compound: COc1cc(Nc2ncc3c(n2)-c2ccc(Cl)cc2C(c2c(F)cccc2OC)=NC3)ccc1C(=O)O [alisertib]
How it was run: as §1

[9] = compound: COc1cc2nc(-c3cc(F)ccc3O)nc(N[C@@H]3CNC[C@H]3C(C)(C)O)c2cc1OC
How it was run: as §1

gefitinib = compound: COc1cc2ncnc(Nc3ccc(F)c(Cl)c3)c2cc1OCCCN1CCOCC1 [gefitinib]
How it was run: as §1

Measured: log2 fold change

HSPA14 (UniProt Q0VDF9)
UniProt Q0VDF9, sequence (Q0VDF9 whole entry, looked up): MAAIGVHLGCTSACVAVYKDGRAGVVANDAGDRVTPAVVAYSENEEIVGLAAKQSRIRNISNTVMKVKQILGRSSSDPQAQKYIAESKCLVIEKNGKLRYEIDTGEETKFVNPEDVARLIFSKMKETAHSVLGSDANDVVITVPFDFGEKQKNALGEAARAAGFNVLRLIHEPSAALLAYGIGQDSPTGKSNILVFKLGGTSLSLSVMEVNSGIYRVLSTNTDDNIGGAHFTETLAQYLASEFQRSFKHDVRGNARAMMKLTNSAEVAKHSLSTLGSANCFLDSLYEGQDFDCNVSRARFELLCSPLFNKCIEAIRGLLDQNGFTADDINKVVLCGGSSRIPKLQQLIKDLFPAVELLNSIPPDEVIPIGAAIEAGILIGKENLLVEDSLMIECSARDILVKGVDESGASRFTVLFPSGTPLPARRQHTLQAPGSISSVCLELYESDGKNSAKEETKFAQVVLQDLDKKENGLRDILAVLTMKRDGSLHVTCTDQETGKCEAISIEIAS
inactive: vemurafenib 0.023 | [1] 0.011 | barasertib 0.001 | [2] -0.026 | volasertib -0.043 | [3] 0.013 | [4] 0.04 | [5] -0.021 | saracatinib 0.002 | sotrastaurin 0.039 | alvocidib 0.001 | Tubastatin A -0.081 | [6] 0.01 | defactinib 0.012 | [7] -0.011 | encorafenib -0.004 | [8] 0.153 | alisertib 0.028 | [9] 0 | gefitinib 0.02

IRF2BPL (UniProt Q9H1B7)
UniProt Q9H1B7, sequence (Q9H1B7 whole entry, looked up): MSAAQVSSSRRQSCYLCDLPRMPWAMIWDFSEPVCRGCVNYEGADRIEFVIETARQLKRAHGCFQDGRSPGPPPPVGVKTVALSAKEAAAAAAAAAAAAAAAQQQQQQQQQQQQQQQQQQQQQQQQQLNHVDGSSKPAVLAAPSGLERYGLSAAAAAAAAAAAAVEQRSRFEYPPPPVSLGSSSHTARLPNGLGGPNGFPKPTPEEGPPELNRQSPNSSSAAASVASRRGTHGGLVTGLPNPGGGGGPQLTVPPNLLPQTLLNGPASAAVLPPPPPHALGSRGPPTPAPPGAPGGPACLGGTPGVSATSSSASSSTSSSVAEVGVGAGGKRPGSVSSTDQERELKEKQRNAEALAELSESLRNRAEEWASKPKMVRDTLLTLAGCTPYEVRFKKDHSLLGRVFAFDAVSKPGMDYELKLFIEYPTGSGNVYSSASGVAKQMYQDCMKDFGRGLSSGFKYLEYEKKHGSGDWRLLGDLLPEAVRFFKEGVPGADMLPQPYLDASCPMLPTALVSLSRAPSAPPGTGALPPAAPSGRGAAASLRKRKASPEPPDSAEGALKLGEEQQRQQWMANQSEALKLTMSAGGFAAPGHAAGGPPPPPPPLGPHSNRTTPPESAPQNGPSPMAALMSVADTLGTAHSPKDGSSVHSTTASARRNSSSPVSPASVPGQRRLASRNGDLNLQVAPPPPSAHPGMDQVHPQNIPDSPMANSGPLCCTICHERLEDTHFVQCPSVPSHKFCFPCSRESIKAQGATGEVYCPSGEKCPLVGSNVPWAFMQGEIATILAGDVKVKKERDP
inactive: vemurafenib -0.039 | [1] 0.026 | barasertib 0.024 | [2] 0.04 | volasertib 0.001 | [3] 0.022 | [4] -0.195 | [5] 0.111 | saracatinib 0.025 | sotrastaurin -0.005 | alvocidib -0.076 | Tubastatin A -0.047 | [6] 0.01 | defactinib -0.007 | [7] 0.048 | encorafenib -0.017 | [8] -0.06 | alisertib -0.031 | [9] -0.013 | gefitinib -0.05

GRK6 isoform 2 (UniProt P43250)
UniProt P43250, sequence (P43250 whole entry, looked up): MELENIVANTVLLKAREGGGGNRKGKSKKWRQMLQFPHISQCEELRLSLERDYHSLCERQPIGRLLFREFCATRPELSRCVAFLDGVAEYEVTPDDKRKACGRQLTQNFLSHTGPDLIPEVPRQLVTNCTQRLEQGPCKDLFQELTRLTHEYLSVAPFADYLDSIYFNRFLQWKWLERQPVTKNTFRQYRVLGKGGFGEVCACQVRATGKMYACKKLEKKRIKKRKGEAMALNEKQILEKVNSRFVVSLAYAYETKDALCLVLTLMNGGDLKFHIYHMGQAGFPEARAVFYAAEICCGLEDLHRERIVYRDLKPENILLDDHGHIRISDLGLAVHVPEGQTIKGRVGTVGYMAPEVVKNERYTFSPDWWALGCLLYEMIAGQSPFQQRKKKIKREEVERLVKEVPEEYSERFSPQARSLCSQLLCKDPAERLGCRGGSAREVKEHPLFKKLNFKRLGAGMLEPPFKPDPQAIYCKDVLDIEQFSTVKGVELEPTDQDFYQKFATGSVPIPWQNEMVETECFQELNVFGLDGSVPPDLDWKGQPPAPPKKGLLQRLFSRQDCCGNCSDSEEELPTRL
inactive: vemurafenib 0.102 | [1] 0.046 | barasertib 0.042 | [2] 0.11 | volasertib 0.006 | [3] -0.032 | [4] -0.136 | saracatinib -0.056 | sotrastaurin -0.001 | alvocidib -0.05 | Tubastatin A 0.074 | [6] 0.007 | defactinib 0.034 | [7] 0.148 | encorafenib -0.082 | [8] 0.043 | alisertib -0.04 | [9] -0.015 | gefitinib 0.064
active: [5] 0.614

KHK isoform 2 (UniProt P50053)
UniProt P50053, sequence (P50053 whole entry, looked up): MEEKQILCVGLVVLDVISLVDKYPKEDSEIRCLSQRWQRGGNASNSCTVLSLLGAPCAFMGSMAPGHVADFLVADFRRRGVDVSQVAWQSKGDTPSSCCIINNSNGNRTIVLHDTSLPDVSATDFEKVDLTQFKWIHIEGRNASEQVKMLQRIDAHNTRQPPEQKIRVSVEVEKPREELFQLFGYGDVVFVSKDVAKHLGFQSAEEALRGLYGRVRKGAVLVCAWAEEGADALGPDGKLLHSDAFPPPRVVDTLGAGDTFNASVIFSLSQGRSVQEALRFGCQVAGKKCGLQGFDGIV
inactive: vemurafenib -0.021 | [1] 0 | barasertib 0.052 | [2] -0.053 | volasertib 0.017 | [3] 0.076 | [5] -0.072 | saracatinib 0.067 | sotrastaurin 0.013 | alvocidib 0.058 | Tubastatin A -0.001 | [6] -0.057 | defactinib -0.038 | [7] -0.068 | encorafenib 0.03 | [8] -0.02 | alisertib 0.008 | [9] 0.083 | gefitinib -0.038
active: [4] 0.404

HMGB1 (UniProt P09429)
UniProt P09429, sequence (P09429 whole entry, looked up): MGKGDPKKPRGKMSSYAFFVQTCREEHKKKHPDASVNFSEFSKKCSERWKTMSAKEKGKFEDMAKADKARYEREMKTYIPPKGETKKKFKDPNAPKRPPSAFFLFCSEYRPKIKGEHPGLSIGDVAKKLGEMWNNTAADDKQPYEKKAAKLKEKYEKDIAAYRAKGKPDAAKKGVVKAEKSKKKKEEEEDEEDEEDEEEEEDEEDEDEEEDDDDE
inactive: vemurafenib -0.01 | [1] -0.014 | barasertib -0.013 | [2] 0.102 | volasertib 0.035 | [3] -0.039 | [5] -0.184 | saracatinib -0.011 | sotrastaurin -0.075 | alvocidib 0.126 | Tubastatin A 0.059 | [6] 0.01 | defactinib 0.074 | [7] 0.046 | encorafenib -0.006 | [8] -0.09 | alisertib -0.043 | [9] -0.025 | gefitinib -0.131
active: [4] 0.389

HMGA1 (UniProt P17096)
UniProt P17096, sequence (P17096 whole entry, looked up): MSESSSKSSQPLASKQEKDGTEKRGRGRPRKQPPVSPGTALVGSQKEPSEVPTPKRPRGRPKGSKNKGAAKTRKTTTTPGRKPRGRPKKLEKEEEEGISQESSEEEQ
active: [4] -0.323
inactive: vemurafenib 0.023 | [1] -0.011 | barasertib -0.05 | [2] 0.051 | volasertib 0.02 | [3] -0.04 | [5] 0.131 | saracatinib -0.001 | sotrastaurin 0.012 | alvocidib -0.108 | Tubastatin A 0.066 | [6] -0.001 | defactinib -0.007 | [7] 0.023 | encorafenib -0.005 | [8] -0.018 | alisertib 0.046 | [9] 0.011 | gefitinib -0.027

GTF3C3 (UniProt Q9Y5Q9)
UniProt Q9Y5Q9, sequence (Q9Y5Q9 whole entry, looked up): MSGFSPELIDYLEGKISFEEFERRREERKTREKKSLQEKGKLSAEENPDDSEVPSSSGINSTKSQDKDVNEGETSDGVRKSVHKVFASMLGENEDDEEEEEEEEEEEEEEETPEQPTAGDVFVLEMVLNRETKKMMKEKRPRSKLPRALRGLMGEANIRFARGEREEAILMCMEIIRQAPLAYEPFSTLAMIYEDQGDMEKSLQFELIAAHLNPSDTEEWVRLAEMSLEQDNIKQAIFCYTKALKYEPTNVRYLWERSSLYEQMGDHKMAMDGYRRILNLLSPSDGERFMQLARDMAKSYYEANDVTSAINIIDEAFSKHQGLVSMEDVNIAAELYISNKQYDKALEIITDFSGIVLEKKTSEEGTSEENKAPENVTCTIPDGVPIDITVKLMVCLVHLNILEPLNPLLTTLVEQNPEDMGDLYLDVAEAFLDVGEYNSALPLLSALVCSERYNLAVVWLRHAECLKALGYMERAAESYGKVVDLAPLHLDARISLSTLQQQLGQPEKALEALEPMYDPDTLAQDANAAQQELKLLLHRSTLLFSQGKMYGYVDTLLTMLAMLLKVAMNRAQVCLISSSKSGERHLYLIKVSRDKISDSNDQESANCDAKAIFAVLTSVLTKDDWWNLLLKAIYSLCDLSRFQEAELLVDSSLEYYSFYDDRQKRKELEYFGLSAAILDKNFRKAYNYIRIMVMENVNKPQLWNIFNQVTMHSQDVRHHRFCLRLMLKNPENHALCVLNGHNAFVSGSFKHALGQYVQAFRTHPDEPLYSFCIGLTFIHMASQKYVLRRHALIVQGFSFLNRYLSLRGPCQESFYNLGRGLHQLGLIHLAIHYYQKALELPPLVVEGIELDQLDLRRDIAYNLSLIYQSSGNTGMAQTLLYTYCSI
inactive: vemurafenib 0.062 | [1] 0.06 | barasertib 0.01 | [2] -0.088 | volasertib -0.014 | [3] 0.003 | [4] -0.158 | [5] 0.005 | saracatinib 0.049 | sotrastaurin -0.013 | alvocidib -0.018 | Tubastatin A -0.147 | [6] 0.043 | defactinib -0.007 | [7] 0.04 | encorafenib -0.001 | [8] 0.065 | alisertib -0.006 | [9] 0.02 | gefitinib -0.006

KDM5C (UniProt P41229)
UniProt P41229, sequence (P41229 whole entry, looked up): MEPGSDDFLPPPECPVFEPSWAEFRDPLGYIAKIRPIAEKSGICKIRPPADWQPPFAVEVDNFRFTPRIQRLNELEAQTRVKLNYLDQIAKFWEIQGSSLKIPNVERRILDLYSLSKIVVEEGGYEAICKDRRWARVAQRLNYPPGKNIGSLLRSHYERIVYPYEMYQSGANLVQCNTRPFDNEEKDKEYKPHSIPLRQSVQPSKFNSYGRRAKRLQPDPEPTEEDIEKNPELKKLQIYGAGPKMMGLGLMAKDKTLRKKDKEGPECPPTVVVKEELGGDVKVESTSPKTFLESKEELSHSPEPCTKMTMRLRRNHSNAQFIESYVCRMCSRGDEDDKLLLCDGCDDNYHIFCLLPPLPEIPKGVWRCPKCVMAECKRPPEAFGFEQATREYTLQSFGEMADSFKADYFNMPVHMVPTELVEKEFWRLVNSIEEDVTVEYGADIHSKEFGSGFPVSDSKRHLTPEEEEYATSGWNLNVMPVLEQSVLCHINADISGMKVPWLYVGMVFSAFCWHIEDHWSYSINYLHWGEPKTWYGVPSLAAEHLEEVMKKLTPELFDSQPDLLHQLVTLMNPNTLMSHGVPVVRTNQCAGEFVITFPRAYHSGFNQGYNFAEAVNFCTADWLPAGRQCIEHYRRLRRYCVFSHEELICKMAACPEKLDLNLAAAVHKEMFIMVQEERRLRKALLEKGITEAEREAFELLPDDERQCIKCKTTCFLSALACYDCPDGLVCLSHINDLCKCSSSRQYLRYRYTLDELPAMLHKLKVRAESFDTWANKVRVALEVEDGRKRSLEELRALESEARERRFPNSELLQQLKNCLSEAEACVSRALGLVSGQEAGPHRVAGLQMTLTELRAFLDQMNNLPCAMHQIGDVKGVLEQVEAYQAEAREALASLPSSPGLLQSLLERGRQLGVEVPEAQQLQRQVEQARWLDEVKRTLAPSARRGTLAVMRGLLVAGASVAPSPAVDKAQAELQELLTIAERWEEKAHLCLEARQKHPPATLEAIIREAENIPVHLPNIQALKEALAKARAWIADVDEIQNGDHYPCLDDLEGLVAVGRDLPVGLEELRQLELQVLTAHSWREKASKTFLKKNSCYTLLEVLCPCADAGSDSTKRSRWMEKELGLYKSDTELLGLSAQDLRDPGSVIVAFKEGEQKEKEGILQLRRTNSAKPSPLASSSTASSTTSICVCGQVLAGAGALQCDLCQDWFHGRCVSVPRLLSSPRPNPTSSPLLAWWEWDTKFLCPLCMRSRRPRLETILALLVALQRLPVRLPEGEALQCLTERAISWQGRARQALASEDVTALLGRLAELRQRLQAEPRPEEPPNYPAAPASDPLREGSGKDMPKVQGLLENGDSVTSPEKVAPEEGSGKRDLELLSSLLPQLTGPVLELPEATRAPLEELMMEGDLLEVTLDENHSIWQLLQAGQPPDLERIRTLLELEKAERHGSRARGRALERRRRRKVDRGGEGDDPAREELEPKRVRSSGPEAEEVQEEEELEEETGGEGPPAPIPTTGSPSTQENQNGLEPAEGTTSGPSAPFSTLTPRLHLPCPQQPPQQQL
inactive: vemurafenib 0.001 | [1] 0.036 | barasertib 0.096 | [2] -0.031 | volasertib 0.004 | [3] -0.001 | [4] -0.028 | [5] -0.059 | saracatinib 0.008 | sotrastaurin 0.019 | alvocidib -0.02 | Tubastatin A -0.115 | [6] 0.059 | defactinib -0.009 | [7] 0.04 | encorafenib -0.018 | [8] 0.176 | alisertib -0.01 | [9] 0.09 | gefitinib -0.013
